The text below walks through data of PubChem BioAssay (Tox21).

A short description of assay [1]: Nuclear factor erythroid 2-related factor 2/antioxidant responsive element (Nrf2/ARE) small molecule agonists: qHTS cell viability counter screen in human keratinocytes (AID 1919968; active means well fitted curve in the direction sought with a large enough effect in the repeat runs; an effect the other way counts as inactive or inconclusive; further: nearly all actives have a fitted effect of over 55% in size; further: potency means the concentration at half of the fitted maximal effect). The note with it: KeratinoSens HaCaT ARE cells viability, CellTiter-Fluor, 24 h; series mostly up to 92.4 µM. The method, boiled down:
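Cells of the KeratinoSens line were plated at 1,500 per well and left for 5 h before compound transfer from DMSO stocks. After a 23 h incubation (37 C, 5% CO2), CellTiter-Fluor was added. Signal was taken as fluorescence intensity 1 h later.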
A general note: In qHTS, concentration-response curves come from the screen itself.

Assay [2] in a line: Nuclear factor erythroid 2-related factor 2/antioxidant responsive element (Nrf2/ARE) small molecule agonists: luciferase reporter gene qHTS assay in human keratinocytes (AID 1919969). Further: nearly all actives have a fitted effect of over 35% in size. Further: potency means the concentration at half of the fitted maximal effect. To be noted: KeratinoSens HaCaT ARE-luciferase, luminescence, 24 h; series mostly up to 92.4 µM. (In general: In a reporter assay the amount or activity of a reporter protein is the signal.)
Assay [3] deals with KiSS-1 receptor (Homo sapiens) (UniProt Q969F8). Put plainly: Human kisspeptin (KISS1R) small molecule agonists, calcium flux assay in KISS1R-HEK293 cells (AID 1920064; active means well fitted curve in the direction sought with a large enough effect in the repeat runs; an effect the other way counts as inactive or inconclusive). To be noted: KISS1R-HEK293, calcium flux fluorescence, agonist; series mostly up to 76.8 µM. The method, boiled down:
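Cell line: HEK293, stable human KISS1R. Dye loading 1 h at 37 C after 18 h culture. Read: kinetic fluorescence, 480/540 nm, 3 min at 1 s intervals.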
In general terms: Calcium flux is commonly read through the fluorescence of an indicator in the cells.

The nature of assay [4]: G protein-coupled receptor (GPCR) small molecule agonists, calcium flux assay: HEK293 wild type cell line counter screen (AID 1920065). To be noted: HEK293 WT calcium flux, fluorescence, agonist mode; series mostly up to 57.6 µM. The method, boiled down:
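Tox21 10K compounds, 15 concentrations each in triplicate, pin-transferred in DMSO onto dye-loaded cells; kinetic read at 480/540 nm for 3 min, 1 s intervals.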

Assay [5] can be described thus: p53 small molecule agonists, cell-based qHTS assay with rat liver microsomes (AID 1963578). To be noted: HCT-116 p53RE-bla, beta-lactamase ratio, 16 h; series mostly up to 66 µM. The method, boiled down:
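Agonist mode in p53RE-bla reporter cells, with compounds co-incubated 16 h at 37 C alongside 0.5 mg/mL rat liver microsomes and 0.5 mg/mL NADPH (final), followed by a 2 h LiveBLAzer detection step.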

Assay [6] in a line: p53 small molecule agonists, cell-based qHTS assay with rat liver microsomes: qHTS cell viability counter screen (AID 1963580). Further: nearly all actives have a fitted effect of over 45% in size. Further: potency means the concentration at half of the fitted maximal effect. To be noted: p53RE-bla HCT-116 + rat microsomes, ATP viability, 16 h; series mostly up to 66 µM. The method, boiled down:
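Luminescent ATP readout (CellTiter-Glo, 30 min at room temperature) reports viability of p53RE-bla HCT-116 cells after 16 h at 37 C with test compounds under metabolic activation by rat liver microsomes and NADPH at 0.5 mg/mL final each.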

Assay [7] in a line: p53 small molecule agonists, cell-based qHTS assay: qHTS cell viability counter screen (AID 1963581). Further: nearly all actives have a fitted effect of over 45% in size. Further: potency means the concentration at half of the fitted maximal effect. The note with it: p53RE-bla HCT-116 viability, ATP luminescence, 16 h; series mostly up to 66 µM. The method, boiled down: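 ATP content measured by luminescence in HCT-116 p53RE-bla cells treated 16 h at 37 C, same wells as the reporter screen.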
The target of assay [8] is Muscarinic acetylcholine receptor M1 (Homo sapiens) (UniProt P11229). Put plainly: Cholinergic receptor muscarinic 1 (CHRM1) small molecule antagonists, cell-based qHTS assay (AID 1963588). Further: nearly all actives have a fitted effect of over 40% in size. The note with it: CHRM1-CHO antagonist mode, calcium flux fluorescence; series mostly up to 61.5 µM. The method, boiled down: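 Compounds were tested at 15 concentrations in three independent runs. Dye-loaded CHRM1-CHO cells were exposed 5 min at room temperature before stimulation by acetylcholine added at 50nM. Intracellular calcium was read kinetically on FDSS for 3 min.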
Muscarinic acetylcholine receptor M1 (Homo sapiens), sequence (P11229 whole entry, looked up): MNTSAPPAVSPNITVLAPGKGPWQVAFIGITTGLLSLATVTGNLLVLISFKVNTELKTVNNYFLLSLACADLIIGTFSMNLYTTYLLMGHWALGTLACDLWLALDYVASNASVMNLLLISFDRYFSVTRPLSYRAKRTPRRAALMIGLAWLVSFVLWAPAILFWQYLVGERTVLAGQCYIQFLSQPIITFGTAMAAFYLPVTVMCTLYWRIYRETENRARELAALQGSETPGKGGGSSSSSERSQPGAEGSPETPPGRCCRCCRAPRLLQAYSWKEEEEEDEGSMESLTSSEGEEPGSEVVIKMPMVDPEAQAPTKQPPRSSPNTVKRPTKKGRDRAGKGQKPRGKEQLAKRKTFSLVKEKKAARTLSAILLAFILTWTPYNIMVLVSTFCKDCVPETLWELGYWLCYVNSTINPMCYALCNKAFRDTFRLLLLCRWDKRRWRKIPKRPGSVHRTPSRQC

In assay [9] the target is D(2) dopamine receptor (Homo sapiens) (UniProt P14416). Put plainly: Dopamine D2 receptor (DRD2) small molecule agonists, cell-based qHTS assay (AID 1963594). Further: nearly all actives have a fitted effect of over 35% in size. To be noted: HEK293-DRD2 cAMP HTRF, agonist mode, 30 min; series mostly up to 92.4 µM. The method, boiled down: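 HEK293 cells stably expressing DRD2 were cultured 24 h at 37 C, then given Ro20-1724 (0.1 mM final) and compounds for 10 min at room temperature. NKH477 (200nM) was then added for 30 min. cAMP was read by HTRF.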
D(2) dopamine receptor (Homo sapiens), sequence (P14416 whole entry, looked up): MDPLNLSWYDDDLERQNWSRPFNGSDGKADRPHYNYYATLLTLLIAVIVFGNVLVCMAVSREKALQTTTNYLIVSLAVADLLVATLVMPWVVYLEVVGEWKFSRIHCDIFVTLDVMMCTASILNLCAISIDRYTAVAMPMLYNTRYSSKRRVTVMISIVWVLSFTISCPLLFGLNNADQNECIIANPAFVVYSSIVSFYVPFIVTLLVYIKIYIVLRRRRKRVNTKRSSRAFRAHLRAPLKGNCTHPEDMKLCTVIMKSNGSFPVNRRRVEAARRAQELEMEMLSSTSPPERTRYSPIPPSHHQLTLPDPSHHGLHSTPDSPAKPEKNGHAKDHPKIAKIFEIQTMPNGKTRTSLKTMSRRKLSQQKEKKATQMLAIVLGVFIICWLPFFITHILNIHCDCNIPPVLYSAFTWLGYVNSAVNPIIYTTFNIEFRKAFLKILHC

The target is the same in assay [10]. The assay can be described thus: Dopamine D2 receptor (DRD2) small molecule antagonists, cell-based qHTS assay (AID 1963595; active means well fitted inhibition curve with a large enough effect in the signal ratio in the repeat runs, with a control signal flat; the % refers to the signal ratio; further: potency means the concentration at half of the fitted maximal effect). The note with it: HEK293-DRD2 cAMP HTRF antagonist mode; series mostly up to 92.4 µM. The method, boiled down:
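Antagonist mode in DRD2-HEK293 cells: after compound addition with 0.1 mM Ro20-1724, cells received quinpirole (12 nM) and NKH477 (200 nM) for 30 min at room temperature; HTRF cAMP read after 1 h detection.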

Assay [11] is described as follows: p53 small molecule agonists, cell-based qHTS assay (AID 1963582; active means well fitted activation curve with a large enough effect in the signal ratio in the repeat runs, not every such curve was filed as active; the % refers to the signal ratio). The note with it: HCT-116 p53RE-bla reporter, beta-lactamase FRET ratio, 16 h; series mostly up to 66 µM. The method, boiled down: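 16 h compound exposure (37 C) of p53 response element–bla cells, preceded by 5 h recovery at 37 C/5% CO2; read-out via LiveBLAzer B/G FRET substrate, 2 h RT, fluorescence intensity.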

Assay [12] has as its target 5-hydroxytryptamine receptor 2A (Homo sapiens) (UniProt P28223). Put plainly: 5-hydroxytryptamine receptor 2A (HTR2A) small molecule antagonists, cell-based qHTS assay (AID 1963586). Further: nearly all actives have a fitted effect of over 45% in size. To be noted: HTR2A-CHO cells, DOI-induced calcium flux, fluorescence; series mostly up to 61.5 µM. The method, boiled down:
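CHO cells stably expressing human HTR2A were plated for 18 h at 37 C, then loaded with calcium dye for 1 h. Compounds were preincubated 5 min at room temperature before DOI (4 nM solution) was added. Kinetic fluorescence was read for 3 min.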

For assay [13] the target is unchanged. The assay can be described thus: 5-hydroxytryptamine receptor 2A (HTR2A) small molecule agonists, cell-based qHTS assay (AID 1963587). Further: nearly all actives have a fitted effect of over 30% in size. The note with it: HTR2A-CHO cells, calcium flux fluorescence, agonist mode; series mostly up to 76.8 µM. The method, boiled down:
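HTR2A-CHO cells, plated 18 h at 37 C/5% CO2, dye-loaded 1 h at 37 C; compounds in DMSO added by pin tool (agonist mode). Intracellular calcium flux read as kinetic fluorescence on FDSS over 2 min at 1 s intervals.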

The target of assay [14] is Muscarinic acetylcholine receptor M1 (Homo sapiens) (UniProt P11229). Put plainly: Cholinergic receptor muscarinic 1 (CHRM1) small molecule agonists, cell-based qHTS assay (AID 1963589). Further: nearly all actives have a fitted effect of over 35% in size. To be noted: CHRM1-CHO cells, agonist mode, calcium flux fluorescence; series mostly up to 76.8 µM. The method, boiled down:
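Homogeneous fluorescence calcium flux, agonist mode. Human M1-expressing CHO cells; compound dosed at 15 concentrations, three independent runs; signal sampled every 1 sec.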

Assay [15] can be described thus: cAMP Responsive Elements (CRE) small molecule agonists, cell-based qHTS assay (AID 1963590). The note with it: CRE-bla HEK293T, beta-lactamase FRET ratio, 3 h; series mostly up to 92.4 µM. The method, boiled down:
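HEK 293T cells stably bearing CRE-bla were plated at 2,000 cells per well and rested 18 h. Compounds, positive controls or DMSO were added for 3 h at 37 C. LiveBLAzer B/G substrate was then loaded for 2 h at room temperature.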

A short description of assay [16]: cAMP Responsive Elements (CRE) small molecule antagonists, cell-based qHTS assay (AID 1963591; active means well fitted inhibition curve with a large enough effect in the signal ratio in the repeat runs, not every such curve was filed as active; the % refers to the signal ratio). To be noted: CRE-bla HEK293T, beta-lactamase FRET ratio; series mostly up to 92.4 µM. The method, boiled down:
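First, CRE-bla HEK293T cells settled 18 h at 37 C. Next, compound and 0.25 uM final NKH477 were applied for 3 h. Last, LiveBLAzer B/G substrate was loaded for 2 h at room temperature.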

The target in assay [17] is Beta-2 adrenergic receptor (Homo sapiens) (UniProt P07550). The assay can be described thus: Adrenergic beta2 receptor (ADRB2) small molecule antagonists, cell-based qHTS assay (AID 1963592). Further: nearly all actives have a fitted effect of over 50% in size. To be noted: CHO-ADRB2 cells, isoproterenol-stimulated cAMP HTRF ratio, 0.5 h; series mostly up to 92.4 µM. The method, boiled down:
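Assay format: CHO-ADRB2 cells, 18-20hr seeding at 37C/5% CO2, then compound plus 1nM isoproterenol agonist mix for 0.5hr RT. Homogeneous time-resolved fluorescence cAMP detection after 1hr, expressed as 665/615 nm ratio.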

The nature of assay [18]: p53 small molecule agonists, cell-based qHTS assay with human liver microsomes (AID 1963577).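 Further: p53 response element beta-lactamase reporter cells with liver microsomes plus NADPH.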 The note with it: HCT-116 p53RE-bla with human liver microsomes, ratio, 16 h; series mostly up to 66 µM. The method, boiled down:
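In this qHTS, p53 response-element beta-lactamase cells receive test compound together with a microsome/NADPH activating system (0.5 mg/mL final each) and are incubated 16 h at 37 C before LiveBLAzer fluorescence detection.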

Assay [19] is described as follows: p53 small molecule agonists, cell-based qHTS assay with human liver microsomes: qHTS cell viability counter screen (AID 1963579). Further: nearly all actives have a fitted effect of over 45% in size. The note with it: p53RE-bla HCT-116 viability, ATP luminescence, 16 h, HLM; series mostly up to 66 µM. The method, boiled down: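 Metabolically activated exposure: compounds, human liver microsomes and NADPH (0.5 mg/mL final apiece) were added to p53RE-bla cells seeded 5 h earlier, left 16 h at 37 C, and then assessed for viability by CellTiter-Glo luminescence.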

Unmarked numbers belong to inactive results. Results filed as inconclusive are left out. The source made the active and inactive calls. Unless noted, the call rests on the fitted dose curve.
On the % scale 0 is the no-effect control and ±100 the full control effect.

KiSS-1 receptor (Homo sapiens), sequence (Q969F8 whole entry, looked up): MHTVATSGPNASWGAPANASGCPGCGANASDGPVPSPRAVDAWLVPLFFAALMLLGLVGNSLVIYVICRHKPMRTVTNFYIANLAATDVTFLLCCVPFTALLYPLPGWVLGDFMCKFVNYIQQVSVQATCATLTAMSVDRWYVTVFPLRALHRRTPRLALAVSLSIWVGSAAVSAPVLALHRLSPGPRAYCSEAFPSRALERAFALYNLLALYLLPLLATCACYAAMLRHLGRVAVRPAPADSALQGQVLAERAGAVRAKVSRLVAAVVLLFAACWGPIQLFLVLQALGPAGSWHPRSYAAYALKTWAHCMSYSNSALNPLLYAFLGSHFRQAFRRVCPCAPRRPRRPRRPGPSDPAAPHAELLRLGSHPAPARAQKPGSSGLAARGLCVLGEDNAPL
Beta-2 adrenergic receptor (Homo sapiens), sequence (P07550 whole entry, looked up): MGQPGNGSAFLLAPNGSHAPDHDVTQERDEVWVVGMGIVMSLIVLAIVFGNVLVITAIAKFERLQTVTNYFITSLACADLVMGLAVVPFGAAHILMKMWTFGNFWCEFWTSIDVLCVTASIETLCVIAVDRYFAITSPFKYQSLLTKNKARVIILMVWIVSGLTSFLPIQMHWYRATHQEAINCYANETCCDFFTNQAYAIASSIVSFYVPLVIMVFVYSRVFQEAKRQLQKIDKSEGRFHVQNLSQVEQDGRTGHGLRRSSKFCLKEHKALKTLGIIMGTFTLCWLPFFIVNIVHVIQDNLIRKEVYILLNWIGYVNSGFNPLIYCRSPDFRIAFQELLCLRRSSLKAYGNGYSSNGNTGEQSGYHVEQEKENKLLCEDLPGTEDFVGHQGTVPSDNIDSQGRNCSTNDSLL
5-hydroxytryptamine receptor 2A (Homo sapiens), sequence (P28223 whole entry, looked up): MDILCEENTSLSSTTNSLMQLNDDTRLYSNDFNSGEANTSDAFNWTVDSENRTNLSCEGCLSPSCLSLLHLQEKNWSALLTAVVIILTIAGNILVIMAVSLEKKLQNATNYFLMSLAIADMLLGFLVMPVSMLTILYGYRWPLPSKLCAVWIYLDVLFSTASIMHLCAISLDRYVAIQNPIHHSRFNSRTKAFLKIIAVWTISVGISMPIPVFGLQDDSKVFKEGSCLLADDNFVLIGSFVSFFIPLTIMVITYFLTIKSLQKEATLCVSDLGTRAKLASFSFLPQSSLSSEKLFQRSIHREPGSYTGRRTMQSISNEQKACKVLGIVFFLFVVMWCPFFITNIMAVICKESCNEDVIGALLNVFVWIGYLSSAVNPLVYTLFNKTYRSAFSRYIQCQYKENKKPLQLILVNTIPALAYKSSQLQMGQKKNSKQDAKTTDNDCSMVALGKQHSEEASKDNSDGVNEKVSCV

As to `CCC[CH2][Sn]([CH2]CCC)([CH2]CCC)[O][Sn]([CH2]CCC)([CH2]CCC)[CH2]CCC`, the Potency was 533 nM (active) in assay [1]; 533 nM (active) in assay [2]; 1000 nM (active) in assay [6]; 893 nM (active) in [7]; 2120 nM (active) in assay [10]. In addition, the activation in assay [3] is 9.21% [at 6.97 µM]; in assay [4], 2.41% [at 5.23 µM]; in assay [5] it was -3.45% [at 5.99 µM]; in assay [9] it was 2.93% [at 8.39 µM]. Besides, the activity, negative = inhibition in assay [8] was 0.927% [at 5.58 µM].

Turning to `CC(C)CP(=S)(S)CC(C)C`, the Potency entry in assay [1], in assay [3], in assay [4], in assay [6], in assay [7] and in assay [11] was “inactive” in each case. Also, the Potency entry in [12], in [13], in assay [8], in [14], in [15] and in [16] was “inactive” in each case. Besides, the Potency entry in assay [17], in assay [9] and in [10] was “inactive” each time. Besides, the Potency in [2] was 15400 nM (active).

Take `CCCCCCC(=O)CCCCCC/C=C/C[C@@H](O)[C@H](O)[C@@](N)(CO)C(=O)O`: the activity change, negative = cytotoxicity in [1] was -1.3% [at 19 µM]; in assay [19], 0.682% [at 13.5 µM]; in assay [6] it was -0.611% [at 13.5 µM]; in assay [7], 17.4% [at 13.5 µM]. In addition, in assay [2], the activity, positive = activation was -3.71% [at 19 µM]. Also, the activation in assay [3] was 0.0857% [at 15.8 µM]; in assay [18], 4.34% [at 13.5 µM]; in assay [5], 0.608% [at 13.6 µM]; in assay [11], 0.605% [at 13.5 µM]; in assay [13], 2.62% [at 15.9 µM]; in [14], -0.559% [at 15.8 µM]. Also, the activation in assay [15] is 3.57% [at 19 µM]. In addition, the results for the activity, negative = inhibition in assay [12] and in assay [8] were 87.4% [at 12.7 µM] and 3.07% [at 12.6 µM], respectively. The activity change, negative = inhibition in assay [16] is -12.2% [at 18.9 µM]; in assay [17], 9.53% [at 19 µM]; in [10] it was 0.928% [at 18.9 µM].

Take `Nc1ccc([N+](=O)[O-])cc1`: the Potency in [1] was 61100 nM (active); in assay [2] it was 24300 nM (active); in [7], 8390 nM (active). Further, the Potency result in assay [3], in assay [4], in assay [18], in assay [5], in [8] and in [14] was “inactive” throughout. The Potency result in [17] and in assay [10] was “inactive” in each case.
